The panel holds about 83,000 compounds, 20% with a hit somewhere; the sample as a whole holds those more often.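 48-hour exposure, single concentration, 96-well plates; percent growth endpoint where 0 means no net growth. Active: below 10.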 The source made the active and inactive calls.

For this assay, the system named is A549/ATCC NSCLC. Description: NCI-60 one-dose screen, 48 h (100 = growth as untreated, 0 = no growth, -100 = all killed). The settings on record: 10 µM unless noted.
On to `CCOc1cccc(-c2nc(N)nc(Nc3ccccc3SSc3ccccc3Nc3nc(N)nc(-c4cccc(OCC)c4)n3)n2)c1`, for which the growth was -10.8% (active).

Take `Nc1n[nH]c2cccc(C#Cc3cccc(C(=O)Nc4cccc(C(F)(F)F)c4)c3)c12`: the growth is 77.8% (inactive).

Regarding `O=C(Nc1ccc(Cl)cc1)c1cc(NCc2cc(O)ccc2O)ccc1O`, the growth is 80.7% (inactive).

For `COc1cc(/C=C2\COc3ccc(-c4ccccc4)cc3C2=O)cc(OC)c1`, the growth is 72% (inactive).

As to `Cc1c(C(=O)NCCC(=O)NO)sc2ncnc(Nc3ccc(NC(=O)Nc4cccc(C(F)(F)F)c4)cc3)c12`, the growth was 104% (inactive).

On to `Cc1cc(C)c(S(=O)(=O)Oc2ccccc2[N+](=O)[O-])c(C)c1`, for which the growth is 31.2% (inactive).

For `CCCC/C=N/NC(=S)NCc1ccccc1`, the growth was 97.9% (inactive).

In the case of `O=C(Nc1ccc(-c2ccc3c(c2)NC(=O)/C3=C\c2ccc[nH]2)cc1)NC1CC1`, the growth is 102% (inactive).

Consider `NCCCCCCNc1cc(-c2cccc(OC(F)(F)F)c2)nc2ccc(N3CCCC3)cc12`, for which the growth is 16.6% (inactive).

The record behind these values is PubChem BioAssay (NCI).
